NOMO-1 viab = STK33 inhibitor candidate reducing NOMO-1 cell viability | NOMO-1 AML viability, CellTiter-Glo luminescence, 72 h | inhibition, % (no concentration beside the values) | actives 7.5% (n = 37,000) | AID 2330; in the data active = inhibition above about 80%
mut p53 react = mutant p53 pathway reactivation. AID 624151. actives 1.5% (n = 28,000). activation, % at 9.98 µM. SW480 PUMA-promoter luciferase; in the data active = activation above about 52%
ID4 binder = binders of human ID4 protein. P47928. small molecule microarray, Flag-ID4 binding, fluorescence F/B. calls only. actives 1.2% (n = 31,000); call rule not given here;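 note: a binder raises fluorescence above local background on the spot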
Target sequence (P47928 whole entry, looked up): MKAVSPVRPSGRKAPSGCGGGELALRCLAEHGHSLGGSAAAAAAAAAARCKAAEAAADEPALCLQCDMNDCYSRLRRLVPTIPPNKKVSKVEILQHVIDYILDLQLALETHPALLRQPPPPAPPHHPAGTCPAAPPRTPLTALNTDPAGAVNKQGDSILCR
STK33 kin inh = inhibitors of human STK33 kinase | AID 2322 | actives 0.44% (n = 27,000) | Q9BYT3 | inhibition, % at 12.5 µM | ADP-Glo luminescence, MBP substrate; in the data active = inhibition above about 20%
* = called active by the depositor; i = inactive; . = no result shown; + = active, no number. The sample as a whole holds a higher share of hits than the screen did.

SMILES | NOMO-1 viab | mut p53 react | ID4 binder | STK33 kin inh
CC1=CC(=O)c2c(O)cccc2C1=O | 105.4* | . | . | -10.0
CCc1nc2ccccc2c(=O)n1-c1ccccc1Cl | 104.4* | . | . | .
O=C(c1ccccc1)N1CC2CC(C1)c1cccc(=O)n1C2 (stereo unspecified) | 15.7 | . | . | .
CCC(C)[C@H]1O[C@]2(C=C[C@@H]1C)C[C@@H]1C[C@@H](C/C=C(\C)[C@@H](OC3C[C@H](OC)C(O[C@H]4C[C@H](OC)[C@@H](O)[C@H](C)O4)[C@H](C)O3)[C@@H](C)/C=C/C=C3\CO[C@@H]4[C@H](O)C(C)=C[C@@H](C(=O)O1)[C@]34O)O2 (stereo partly specified) | 103.6* | . | . | 4.5
CCOC(=O)[C@@H]1[C@@H]2NC(=O)N(C)[C@@]1(COCc1ccc(OC)cc1)Oc1ccccc12 | . | . | i | .
C[C@H]1OC(O[C@H]2[C@@H](O)CC(O[C@H]3[C@@H](O)C[C@H](O[C@H]4CC[C@]5(C)C6CC[C@]7(C)[C@@H](C8=CC(=O)OC8)[C@@H](O)C[C@]7(O)[C@@H]6CC[C@@H]5C4)O[C@@H]3C)O[C@@H]2C)C[C@H](O)C1O (stereo partly specified) | 107.3* | . | . | -1.6
COc1ccc2c(c1)/C(=C/c1cnc[nH]1)C(=O)N2 | 98.2* | . | i | 79.1*
COc1cc2c(cc1O)C[C@H]1c3c(cc(O)c(OC)c3-2)CCN1C | 13.0 | 18.9 | i | -7.3
CN1CCc2cc(O)cc3c2[C@H]1Cc1ccc(O)c(O)c1-3 | 104.9* | -10.1 | i | 3.1
O=C1NC(=O)N(c2ccccc2)C(=O)/C1=C/c1ccco1 | 135.8* | . | . | .
COc1ccc2c(c1OC)C(=O)O[C@@H]2[C@@H]1c2cc3c(cc2CCN1C)OCO3 | -26.9 | . | i | 0.3
CC1=C[C@H]2[C@]3(O)[C@H](C)[C@@H](O)[C@@]4(O)[C@H]([C@@H]3C=C(CO)C[C@]2(O)C1=O)C4(C)C | 1.4 | 2.9 | i | -2.1
C/C1=C/C(=O)O[C@@H]2C[C@@H](CC[C@H](C)/C=C\CC1)O[C@@](O)([C@@H]1CSC(=O)N1)C2 | 113.7* | . | . | -2.4
CC(=O)O[C@@H](c1nc2ccccc2c(=O)n1[C@@H]1C[C@@]2(OC1=O)c1ccccc1N1C(=O)[C@H](C)N(O)[C@@H]12)C(C)C | 84.0* | -43.2 | i | -11.2
COC1=CC(=O)OC(/C=C/c2ccccc2)C1 (stereo unspecified) | -13.8 | 89.6* | i | 1.7
CCC(C)C1NC(=O)C2CCCN2C(=O)C(CC(C)C)OC(=O)CCNC(=O)C(C)N(C)C(=O)C(C(C)C)N(C)C1=O (stereo unspecified) | 106.0* | . | i | -3.6
Fc1ccc(C(OCCN2CCN(C/C=C/c3ccccc3)CC2)c2ccc(F)cc2)cc1 | 119.5* | -72.5 | i | -1.6
Fc1ccc(C(OCCN2CCN(CCCc3ccccc3)CC2)c2ccc(F)cc2)cc1 | 102.6* | -112.9 | i | 1.6
CCOC(=O)c1ncn2c1C1CCCN1C(=O)c1cc(OC)ccc1-2 (stereo unspecified) | . | 15.8 | i | .
O=C(O)C1=CCCN(CCOC(c2ccc(C(F)(F)F)cc2)c2ccc(C(F)(F)F)cc2)C1 | . | -1.3 | i | .
COc1ccc(C(=O)O[C@H]2CC[C@@]3(C)[C@@H]4CC[C@H]5[C@]6(O)C[C@H](O)[C@@]7(O)[C@@H](CN8C[C@@H](C)CC[C@H]8[C@@]7(C)O)[C@]6(O)C[C@@]53O[C@]24O)cc1OC | -7.1 | 12.3 | i | -0.4
Cc1ccccc1OCCCn1cc(C(=O)C(C)(C)C)c2ccccc21 | . | -6.5 | i | .
CC(=O)O[C@H]1C[C@H](O[C@H]2[C@@H](O)C[C@H](O[C@H]3[C@@H](O)C[C@H](O[C@H]4CC[C@@]5(C)C(CCC6C5C[C@@H](O)[C@]5(C)[C@@H](C7=CC(=O)OC7)CC[C@]65O)C4)O[C@@H]3C)O[C@@H]2C)O[C@H](C)[C@H]1O[C@@H]1O[C@H](CO)[C@@H](O)[C@H](O)[C@H]1O (stereo partly specified) | 107.0* | . | . | -3.4
C[C@@H]1O[C@@H](O[C@H]2[C@H](O)[C@@H](O)[C@H](O[C@@H]3C=C4CC[C@@H]5C(CC[C@]6(C)[C@@H](c7ccc(=O)oc7)CC[C@]56O)[C@@]4(C)CC3)O[C@@H]2CO)[C@H](O)[C@H](O)[C@H]1O (stereo partly specified) | 123.5* | . | . | -2.2
COc1ccc(CN2CCN(CCO)CC2)c(OC)c1C | . | 13.9 | i | 0.2
SMILES | NOMO-1 viab | mut p53 react | ID4 binder | STK33 kin inh
Cc1cc(OC(=O)N(C)C)cc(=O)n1C | 16.9 | . | . | .
CO[C@H](C)C(O)(C(=O)OCC1=CCN2CC[C@H](O)[C@@H]12)C(C)C (stereo partly specified) | -6.8 | . | i | -12.9
Cc1ccc2c(c1)-c1cc(C)nn1C(c1cccnc1)N2 (stereo unspecified) | . | 33.5 | i | .
CC(O)CNCCNc1ccc([N+](=O)[O-])c2cccnc12 (stereo unspecified) | 13.3 | 25.7 | i | 0.5
Cc1cc(OCC(=O)N(C)C)c2c3c(c(=O)oc2c1)CCCC3 | -5.6 | . | . | .
O=C1CC=C2C3CC4N(CCC45c4ccccc4N1C25)C/C3=C/CO (stereo unspecified) | 6.7 | 10.1 | i | 3.1
O=C(Nc1ccc2c(C(F)(F)F)cc(=O)oc2c1)c1cc(Cl)cc(Cl)c1 | 121.7* | . | . | .
C[C@H]1CN([C@@H](C)CO)C(=O)CCCn2cc(nn2)CO[C@H]1CN(C)C(=O)Oc1ccc2ccccc2c1 | . | . | . | 0.0
CCN1CC2(COC)CCC(O)C34C5CC6C(OC)CC(O)(C5C6O)C(C(OC)C23)C14 (stereo unspecified) | 0.7 | 12.2 | i | -0.8
c1ccc(CCCN2CCN(CCOC(c3ccccc3)c3ccccc3)CC2)cc1 | 104.4* | . | i | 2.7
O=C1CCCC2C3CC(CN12)[C@@H]1CCCCN1C3 (stereo partly specified) | -22.8 | 8.7 | i | 1.0
CCOCN(C(=O)CCl)c1c(C)cccc1CC | 108.9* | . | . | 1.4
CCc1cccc(CC)c1N(COC)C(=O)CCl | 50.1 | . | i | -0.3
CO[C@H]1C[C@H](OC2CCC3(C)C4CCC5(C)C(C6=CC(=O)OC6)CC(OC(C)=O)C5(O)C4CC[C@H]3C2)O[C@@H](C)[C@@H]1O (stereo partly specified) | 108.6* | -92.1 | i | -1.6
COC(=O)c1ccc(OP2(=O)COc3ccccc3OC2)cc1 | 5.6 | . | . | .
COC(=O)[C@@]1(O)C[C@@H]2O[C@@]1(C)n1c3ccccc3c3c4c(c5c6ccccc6n2c5c31)C(=O)NC4 | 123.6* | . | . | 107.6*
CC(C)(O)c1cc(O)c2c(c1)CCC1C(C)(C(=O)O)CCCC21C (stereo unspecified) | -6.2 | 15.9 | i | -5.0
COC1CC(OC2C(C)OC(OC3C(C)OC(OC4C(C)OC(O[C@H]5CC[C@@]6(C)C(=CC[C@]7(O)C6CC(OC(=O)c6ccccc6)[C@@]6(C)[C@]7(O)CC[C@@]6(O)C(C)=O)C5)CC4OC)CC3OC)CC2OC)OC(C)C1O (stereo partly specified) | 119.5* | -67.1 | . | -0.7
C/C=C/[C@@H]1[C@H]2C[C@@H](C)CC[C@@H]2C(C)=C[C@H]1C(=O)c1c(O)c(-c2ccc(O)cc2)c[nH]c1=O | 52.1 | . | . | -9.3
CCc1nc2ccccc2c(=O)n1-c1ccc(OC)cc1 | 6.2 | . | . | 1.6
CN(C(=O)Cc1ccccc1)C(CN1CCCC1)c1ccccc1 (stereo unspecified) | . | 18.1 | i | .

Screening data (PubChem BioAssay)
